The full ranking holds about 5,400 compounds; the median of “IFI” is about 2, and the highest 2% start at about 22. This excerpt belongs to a sample that is enriched for the highest values.

The nature of the test: NOVARTIS: Inhibition Frequency Index (IFI) - the number of HTS assays where a compound showed > 50% inhibition/induction, expressed as a percentage of the number of assays in which the compound was tested. Format: functional.
For `CN1CCN(c2nc(Cl)nc3[nH]cnc23)CC1`, the IFI worked out at 0.699%.
On to `COc1cc2c3cc1Oc1c(OC)c(OC)cc4c1C(Cc1ccc(O)c(c1)Oc1ccc(cc1)CC3N(C)CC2)N(C)CC4` (stereo not given), for which the IFI was 7.14%.
With `O=C1c2ccccc2-c2nc3nnnn3nc21` the figure was 42.9%; with `CC=C[C@H]1O[C@@](O)([C@@H](C)C(O)C(C)[C@H]2OC(=O)C(OC)=CC(C)=C[C@@H](C)[C@@H](O)[C@@H](C)[C@@H](O)C(C)CC(C)=CC=C[C@@H]2OC)C[C@@H](O[C@H]2C[C@@H](O)[C@H](OC(N)=O)[C@@H](C)O2)[C@@H]1C` (stereo not given in full), 15.5%.
With `O=C(CCl)Nc1ccc(Cl)cc1` the figure was 3.54%; with `C[C@@H]1C[C@@H]([C@H](O)CC2CC(=O)NC(=O)C2)C(=O)[C@@H](C)C1`, 19.7%.
With `CC1OC(=O)C(C(C)C)NC(=O)C(C(C)C)OC(=O)C(C(C)C)NC(=O)C(C)OC(=O)C(C(C)C)NC(=O)C(C(C)C)OC(=O)C(C(C)C)NC(=O)C(C)OC(=O)C(C(C)C)NC(=O)C(C(C)C)OC(=O)C(C(C)C)NC1=O` (stereo not given) the figure was 27.7%.
In turn, `C=CC1CN2CCC1CC2[C@H](c1ccnc2ccccc12)S(=O)(=O)O` (stereo not given in full) registered an IFI of 0%.
With `CCOC(=O)c1ccc2nc(C)cc(Nc3ccc(N4CCCCC4)cc3)c2c1` the figure was 1.12%.
With `CC(=O)N(C1=C(N(C)C)C(=O)c2ccccc2C1=O)c1ccc(Cl)cc1` the figure was 0%; with `COc1cc2c(O[C@@H]3O[C@H](CO)[C@@H](O)[C@H](O)[C@H]3O)c3c(c(-c4ccc5c(c4)OCO5)c2cc1OC)C(=O)OC3`, 12.4%.
With `COc1ccc(C[C@H]2NC[C@H](O)[C@H]2OC(C)=O)cc1` the figure was 33.6%; with `OCCC1CN(Cc2cccc(Cl)c2)CCN1Cc1ccccc1` (stereo not given), 7.69%; with `CCCC[C@@H](C)C(O)[C@H]1C(=O)N[C@@H](CC)C(=O)N(C)CC(=O)N(C)[C@@H](CC(C)C)C(=O)N[C@@H](C(C)C)C(=O)N(C)[C@@H](CC(C)C)C(=O)N[C@@H](C)C(=O)N[C@@H](C)C(=O)N(C)[C@@H](CC(C)C)C(=O)N(C)[C@@H](CC(C)C)C(=O)N(C)[C@@H](C(C)C)C(=O)N1C` (stereo not given in full), 3.45%.
For the compound `CC1=C[C@H]2O[C@@H]3C[C@H]4OC(=O)C=CC=C[C@H]([C@@H](C)O)OCC[C@@H](C)[C@H](O)C(=O)OC[C@@]2(CC1)[C@]4(C)[C@@]31CO1`, the IFI worked out at 24.5%.
Turning to `OC1(c2ccc(Cl)c(C(F)(F)F)c2)CCN(CCOC2c3ccccc3CSc3ccc(Cl)cc32)CC1` (stereo not given), the IFI was 2.38%.
Consider `C=CC1(O)CN2CCC1CC2[C@@H](O)c1ccnc2ccc(OC)cc12` (stereo not given in full), for which the IFI came to 3.57%.
`C=CC(C)(CCC=C(C)C)c1ccc2c3c(c[nH]c13)CC(CO)NC(=O)C(C(C)C)N2C` (stereo not given) registered an IFI of 11.3%.
With `COc1ccccc1N1CCN(Cc2cc(C)c(C)cc2O)CC1` the figure was 2.94%.
`CO[C@H]1[C@H](C)[C@@H]([C@H]2CC[C@H]([C@@H]3CC[C@H]([C@@]4(C)O[C@]5(O[C@H](C[C@@H]6O[C@](O)([C@@H](C)C(=O)O)[C@@H](C)[C@H](O[C@H]7CC[C@H](OC)[C@@H](C)O7)[C@@]6(C)OC)C[C@@H](OC)[C@H]5C)[C@H](C)[C@H]4OC)O3)O2)O[C@](C)(O)[C@@H]1C` yielded an IFI of 15.5%.
Take `C=C[C@H]1CN2CC[C@H]1C[C@H]2[C@H](OC(=O)c1cccc([N+](=O)[O-])c1)c1ccnc2ccccc12`: the IFI came out at 0.926%.
Consider `CCC(C)N1CCN(Cc2cccc(OC)c2OC)CC1` (stereo not given), for which the IFI is 3.17%.
With `C=CC1CN2CCC1CC2[C@@H](OC(=O)c1ccc(C(C)(C)C)cc1)c1ccnc2ccc(OC)cc12` (stereo not given in full) the figure was 0%; with `CCCN[P+](CC(C)C)(NCCC)NCCC`, 10.9%; with `CCCCCc1cc(O)c2c3c(c(=O)oc2c1)CN(C)CC3`, 2.29%.
As for `CCCCCCCCCCCCn1ccc(=N)cc1`, the IFI amounted to 15.4%.
With `C=CC1CN2CCC1C(C(O)c1ccnc3ccc(OC)cc13)C2` (stereo not given) the figure was 2.29%; with `O=C(NNC(=O)c1csnn1)c1ccc(C(F)(F)F)cc1`, 3%; with `CCN1CCC(N2CCC(n3c(Cc4ccccc4OC)nc4cc(F)ccc43)CC2)CC1`, 1.7%.
With `C[C@H]1C[C@H](C)C(=O)[C@@H]([C@@H](O)CC2CC(=O)NC(=O)C2)C1` the figure was 23.9%.
With `CC1=CC(=O)OC[C@]23CCC(C)=C[C@H]2O[C@@H]2C[C@@H](OC(=O)C=CC=CC(=O)OCC1)[C@@]3(C)[C@]21CO1` the figure was 22.6%.
Turning to `CCc1cc2c(cc1-c1csc(NC(=N)N)n1)C(C)(C)CCC2(C)C`, the IFI amounted to 5.16%.
With `CC[C@H]1CN2CCc3cc(OC)c(OC)cc3[C@@H]2C[C@@H]1C[C@H]1NCCc2cc(OC)c(OC)cc21` the figure was 23.8%; with `CCOC(=O)c1c(S(=O)(=O)Nc2ccc(C(C)(C)C)cc2)c(-c2ccccc2)n(-c2ccccc2)c1C`, 3.09%; with `C=CC1CN2CCC1CC2C(OC(=O)c1ccco1)c1ccnc2ccccc12` (stereo not given), 0%.
